In PubChem BioAssay AID1159580 (chemical genetic matrix, 2015):
The whole screen tested about 5,500 compounds, of which about 2,000 (36%) were called active. Roughly 18% stayed inconclusive and do not appear here. This is one part of the list. A number with no mark means an inactive call. Cut-off read from the data, not from the text of the source: active = normalized growth mostly below about 0.91 (no sharp cut-off); inconclusive = no clear call, values can overlap the other calls; inactive = mostly above about 0.92.

Assay: chemical genetic growth profiling, strain panel (AID 1159580);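 note: tested at 20 µM; growth read once vehicle control cultures reached saturation at 30 °C; 1 = growth at the plate median or of vehicle wells; lower values mean less growth of the strain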
Settings: growth OD
[1] = S. cerevisiae deletion strains, locus YBR021W, strain FUR4, active compounds read low
[2] = S. cerevisiae deletion strains, locus YBR229C, strain ROT2, active compounds read low
[3] = S. cerevisiae deletion strains, locus YCL029C, strain bik1, active compounds read low
[4] = S. cerevisiae deletion strains, locus YDL035C, strain GPR1, active compounds read low
[5] = S. cerevisiae deletion strains, locus YDL074C, strain BRE1, active compounds read low
[6] = S. cerevisiae deletion strains, locus YDL101C, strain DUN1, active compounds read low
[7] = S. cerevisiae deletion strains, locus YDL134C, strain PPH21, active compounds read low
[8] = S. cerevisiae deletion strains, locus YDL185W, strain tfp1, active compounds read low
[9] = S. cerevisiae deletion strains, locus YDL192W, strain arf1, active compounds read low
[10] = S. cerevisiae deletion strains, locus YDR101C, strain arx1, active compounds read low
[11] = S. cerevisiae deletion strains, locus YDR162C, strain NBP2, active compounds read low
[12] = S. cerevisiae deletion strains, locus YDR318W, strain mcm21, active compounds read low
[13] = S. cerevisiae deletion strains, locus YDR388W, active compounds read low
[14] = S. cerevisiae deletion strains, locus YDR502C, strain sam2, active compounds read low
[15] = S. cerevisiae deletion strains, locus YEL061C, strain CIN8, active compounds read low
[16] = S. cerevisiae deletion strains, locus YER110C, active compounds read low
[17] = S. cerevisiae deletion strains, locus YER155C, strain BEM2, active compounds read low
[18] = S. cerevisiae deletion strains, locus YER167W, strain BCK2, active compounds read low
[19] = S. cerevisiae deletion strains, locus YGL078C, strain dbp3, active compounds read low
[20] = S. cerevisiae deletion strains, locus YGL086W, strain mad1, active compounds read low
[21] = S. cerevisiae deletion strains, locus YGL248W, strain PDE1, active compounds read low
[22] = S. cerevisiae deletion strains, locus YGR135W, strain pre9, active compounds read low
[23] = S. cerevisiae deletion strains, locus YGR252W, strain gcn5, active compounds read low
[24] = S. cerevisiae deletion strains, locus YHR079C, strain IRE1 (second series), active compounds read low
[25] = S. cerevisiae deletion strains, locus YHR094C, strain hxt1, active compounds read low
[26] = S. cerevisiae deletion strains, locus YHR129C, strain ARP1, active compounds read low
[27] = S. cerevisiae deletion strains, locus YHR200W, strain rpn10, active compounds read low
[28] = S. cerevisiae deletion strains, locus YIL066C, strain RNR3, active compounds read low
[29] = S. cerevisiae deletion strains, locus YIL073C, strain SPO22, active compounds read low
[30] = S. cerevisiae deletion strains, locus YIL125W, strain kgd1, active compounds read low
[31] = S. cerevisiae deletion strains, locus YIR030C, strain dcg1, active compounds read low
[32] = S. cerevisiae deletion strains, locus YJL095W, strain BCK1, active compounds read low
[33] = S. cerevisiae deletion strains, locus YJL134W, strain LCB3, active compounds read low
[34] = S. cerevisiae deletion strains, locus YJL168C, strain set2, active compounds read low
[35] = S. cerevisiae deletion strains, locus YJL187C, strain SWE1 (second series), active compounds read low
[36] = S. cerevisiae deletion strains, locus YJR075W, strain HOC1, active compounds read low
[37] = S. cerevisiae deletion strains, locus YKL068W, active compounds read low
[38] = S. cerevisiae deletion strains, locus YKL085W, strain MDH1 (second series), active compounds read low
[39] = S. cerevisiae deletion strains, locus YKL085W, strain MDH1, active compounds read low
[40] = S. cerevisiae deletion strains, locus YKR001C, strain vps1, active compounds read low
[41] = S. cerevisiae deletion strains, locus YLR039C, strain RIC1, active compounds read low
[42] = S. cerevisiae deletion strains, locus YLR058C, strain SHM2, active compounds read low
[43] = S. cerevisiae deletion strains, locus YLR102C, strain apc9, active compounds read low
[44] = S. cerevisiae deletion strains, locus YLR268W, strain sec22, active compounds read low
[45] = S. cerevisiae deletion strains, locus YLR330W, strain CHS5, active compounds read low
[46] = S. cerevisiae deletion strains, locus YLR371W, strain rom2, active compounds read low
[47] = S. cerevisiae deletion strains, locus YLR418C, strain cdc73, active compounds read low
[48] = S. cerevisiae deletion strains, locus YML016C, strain PPZ1, active compounds read low
[49] = S. cerevisiae deletion strains, locus YML032C, strain rad52, active compounds read low
[50] = S. cerevisiae deletion strains, locus YML124C, strain tub3, active compounds read low
[51] = S. cerevisiae deletion strains, locus YMR078C, strain ctf18, active compounds read low
[52] = S. cerevisiae deletion strains, locus YMR223W, strain ubp8, active compounds read low
[53] = S. cerevisiae deletion strains, locus YMR263W, strain SAP30, active compounds read low
[54] = S. cerevisiae deletion strains, locus YMR307W, strain GAS1, active compounds read low
[55] = S. cerevisiae deletion strains, locus YNL067W, strain RPL9B, active compounds read low
[56] = S. cerevisiae deletion strains, locus YNL233W, strain BNI4, active compounds read low
[57] = S. cerevisiae deletion strains, locus YNL250W, strain rad50, active compounds read low
[58] = S. cerevisiae deletion strains, locus YNL271C, strain bni1, active compounds read low
[59] = S. cerevisiae deletion strains, locus YNL298W, strain CLA4, active compounds read low
[60] = S. cerevisiae deletion strains, locus YNL307C, strain MCK1, active compounds read low
[61] = S. cerevisiae deletion strains, locus YNR052C, strain pop2, active compounds read low
[62] = S. cerevisiae deletion strains, locus YOL006C, strain TOP1, active compounds read low
[63] = S. cerevisiae deletion strains, locus YOL012C, strain htz1
[64] = S. cerevisiae deletion strains, locus YOL147C, strain pex11, active compounds read low
[65] = S. cerevisiae deletion strains, locus YOR061W, strain CKA2, active compounds read low
[66] = S. cerevisiae deletion strains, locus YOR069W, strain VPS5, active compounds read low
[67] = S. cerevisiae deletion strains, locus YOR136W, strain idh2, active compounds read low
[68] = S. cerevisiae deletion strains, locus YOR144C, strain elg1, active compounds read low
[69] = S. cerevisiae deletion strains, locus YOR184W, strain ser1, active compounds read low
[70] = S. cerevisiae deletion strains, locus YOR316C, strain cot1, active compounds read low
[71] = S. cerevisiae deletion strains, locus YPR119W, strain clb2, active compounds read low
[72] = S. cerevisiae deletion strains, locus YPR141C, strain kar3, active compounds read low
[73] = S. cerevisiae deletion strains, locus YPR163C, strain tif3, active compounds read low
[74] = S. cerevisiae deletion strains, locus YPR167C, strain met16, active compounds read low
[75] = S. cerevisiae deletion strains, strain wtn01, active compounds read low
[76] = S. cerevisiae strains, strain wild type, active compounds read low

COc1cc2c(cc1OC)C1C(=O)c3c(OC)cc4c(c3OC1CO2)CCC(C)(C)O4 (configuration not stated)
normalized growth (S. cerevisiae deletion strains, locus YAL013W, strain DEP1, active compounds read low): 1.01
normalized growth [1]: 1.02
normalized growth [2]: 1.02
normalized growth [3]: 0.987
normalized growth [4]: 1
normalized growth [5]: 1.03
normalized growth [6]: 1.03
normalized growth [7]: 1.02
normalized growth [8]: 0.988
normalized growth [9]: 0.983
normalized growth [10]: 0.984
normalized growth (S. cerevisiae deletion strains, locus YDR150W, strain NUM1, active compounds read low): 1.02
normalized growth [11]: 1.06
normalized growth [12]: 0.988
normalized growth [13]: 0.99
normalized growth [14]: 0.997
normalized growth [15]: 1.01
normalized growth [16]: 0.985
normalized growth [17]: 1.02
normalized growth [18]: 1.01
normalized growth [19]: 0.981
normalized growth [20]: 0.975
normalized growth [21]: 1.02
normalized growth (S. cerevisiae deletion strains, locus YGR078C, strain PAC10, active compounds read low): 1.03
normalized growth [22]: 1.01
normalized growth (S. cerevisiae deletion strains, locus YGR229C, strain SMI1, active compounds read low): 1.01
normalized growth [23]: 0.948
normalized growth (S. cerevisiae deletion strains, locus YHR030C, strain SLT2, active compounds read low): 1.01
normalized growth [24]: 0.988
normalized growth [25]: 0.987
normalized growth [26]: 1.01
normalized growth [27]: 0.993
normalized growth [28]: 1.02
normalized growth [29]: 0.948
normalized growth [30]: 0.983
normalized growth [31]: 0.985
normalized growth [32]: 1.01
normalized growth [33]: 1.01
normalized growth [34]: 0.979
normalized growth [35]: 1.02
normalized growth (S. cerevisiae deletion strains, locus YJR043C, strain POL32, active compounds read low): 1
normalized growth [36]: 1.01
normalized growth (S. cerevisiae deletion strains, locus YKL009W, strain mrt4, active compounds read low): 0.999
normalized growth [37]: 0.983
normalized growth [38]: 0.978
normalized growth [39]: 0.978
normalized growth (S. cerevisiae deletion strains, locus YKL190W, strain CNB1, active compounds read low): 1.02
normalized growth [40]: 0.961
normalized growth [41]: 0.964
normalized growth [42]: 1.02
normalized growth [43]: 0.992
normalized growth (S. cerevisiae deletion strains, locus YLR262C, strain YPT6, active compounds read low): 0.994
normalized growth [44]: 0.972
normalized growth [45]: 1.01
normalized growth (S. cerevisiae deletion strains, locus YLR342W, strain FKS1 (second series), active compounds read low): 0.981
normalized growth [46]: 0.988
normalized growth [47]: 1
normalized growth [48]: 1.02
normalized growth [49]: 0.966
normalized growth [50]: 0.99
normalized growth [51]: 0.979
normalized growth [52]: 0.973
normalized growth [53]: 1.03
normalized growth [54]: 0.99
normalized growth [55]: 1.03
normalized growth (S. cerevisiae deletion strains, locus YNL128W, strain TEP1, active compounds read low): 1.02
normalized growth (S. cerevisiae deletion strains, locus YNL153C, strain GIM3, active compounds read low): 1.03
normalized growth [56]: 1.04
normalized growth [57]: 0.968
normalized growth [58]: 0.981
normalized growth [59]: 1
normalized growth [60]: 0.969
normalized growth (S. cerevisiae deletion strains, locus YNL322C, strain KRE1, active compounds read low): 1.02
normalized growth [61]: 0.976
normalized growth [62]: 1.04
normalized growth [63]: 0.96
normalized growth [64]: 0.988
normalized growth [65]: 1.02
normalized growth [66]: 1.01
normalized growth [67]: 0.981
normalized growth [68]: 0.994
normalized growth [69]: 0.95
normalized growth [70]: 0.98
normalized growth (S. cerevisiae deletion strains, locus YPL055C, strain LGE1, active compounds read low): 1.05
normalized growth (S. cerevisiae deletion strains, locus YPL241C, strain CIN2, active compounds read low): 1.01
normalized growth [71]: 0.983
normalized growth [72]: 0.966
normalized growth [73]: 0.976
normalized growth [74]: 0.983
normalized growth [75]: 0.997
normalized growth [76]: 1

COc1cc2c(cc1OC)C1C(=O)c3c(O)cc4c(c3OC1CO2)C=CC(C)(C)O4 (configuration not stated)
normalized growth [1]: 1.01
normalized growth [2]: 1
normalized growth [3]: 1.01
normalized growth [4]: 0.965
normalized growth [5]: 0.962
normalized growth [6]: 1.01
normalized growth [7]: 0.985
normalized growth [8]: 1.01
normalized growth [9]: 0.98
normalized growth [10]: 1.02
normalized growth [11]: 1
normalized growth [12]: 0.995
normalized growth [13]: 1
normalized growth [14]: 1.03
normalized growth [15]: 0.989
normalized growth [16]: 1.02
normalized growth [17]: 1.02
normalized growth [18]: 1
normalized growth [19]: 1.03
normalized growth [20]: 1.02
normalized growth [21]: 1.01
normalized growth [22]: 1.06
normalized growth [23]: 1.03
normalized growth [24]: 1.01
normalized growth [25]: 1.02
normalized growth [26]: 0.991
normalized growth [27]: 1.01
normalized growth [28]: 0.981
normalized growth [29]: 1.08
normalized growth [30]: 1.02
normalized growth [31]: 1.03
normalized growth [32]: 1.01
normalized growth [33]: 0.998
normalized growth [34]: 1
normalized growth [35]: 0.997
normalized growth [36]: 0.999
normalized growth [37]: 1.01
normalized growth [38]: 1.01
normalized growth [39]: 1.01
normalized growth [40]: 0.718 (active)
normalized growth [41]: 0.871
normalized growth [42]: 0.977
normalized growth [43]: 1.02
normalized growth [44]: 1.01
normalized growth [45]: 0.987
normalized growth [46]: 1.02
normalized growth [47]: 0.988
normalized growth [48]: 1.01
normalized growth [49]: 1.02
normalized growth [50]: 1.03
normalized growth [51]: 1.03
normalized growth [52]: 1.01
normalized growth [53]: 1.01
normalized growth [54]: 0.949
normalized growth [55]: 1.01
normalized growth [56]: 1.01
normalized growth [57]: 1.05
normalized growth [58]: 1.03
normalized growth [59]: 1.01
normalized growth [60]: 1.02
normalized growth [61]: 1.03
normalized growth [62]: 0.933
normalized growth [63]: 1.33
normalized growth [64]: 0.999
normalized growth [65]: 0.987
normalized growth [66]: 1.01
normalized growth [67]: 1
normalized growth [68]: 1.01
normalized growth [69]: 1.01
normalized growth [70]: 1.01
normalized growth [71]: 1.03
normalized growth [72]: 1.03
normalized growth [73]: 1
normalized growth [74]: 1.03
normalized growth [75]: 1.01
normalized growth [76]: 0.932
